LmPK inh – LmPK (Leishmania mexicana) enzyme inhibition | purified LmPK, Kinase-Glo ATP luminescence, 1 h | 290,000 compounds, 0.37% hits | Potency, µM (doses to about 57.5 µM), inactives show at the top dose activity change, negative = inhibition, usual class: inhibitors | AID 1721; also: potency is read from the fitted curve at half-maximal effect; % is scaled to controls: 0 for no effect and ±100 for the full control effect
Target sequence (Q27686 whole entry, looked up): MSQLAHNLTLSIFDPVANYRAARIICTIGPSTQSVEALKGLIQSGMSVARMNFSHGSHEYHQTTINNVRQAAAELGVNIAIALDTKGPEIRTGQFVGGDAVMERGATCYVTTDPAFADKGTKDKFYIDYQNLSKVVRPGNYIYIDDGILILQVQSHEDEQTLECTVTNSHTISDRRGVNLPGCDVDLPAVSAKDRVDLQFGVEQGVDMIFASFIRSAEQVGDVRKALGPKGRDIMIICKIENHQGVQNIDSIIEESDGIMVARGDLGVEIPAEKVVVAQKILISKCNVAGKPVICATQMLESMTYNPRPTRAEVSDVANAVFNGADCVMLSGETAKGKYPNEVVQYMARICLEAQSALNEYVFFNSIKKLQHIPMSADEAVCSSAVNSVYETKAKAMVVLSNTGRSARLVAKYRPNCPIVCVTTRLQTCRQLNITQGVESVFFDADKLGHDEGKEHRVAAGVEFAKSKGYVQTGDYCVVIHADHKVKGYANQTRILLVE
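qHTS format; LmPK 0.1 nM; substrates PEP 0.5 mM and ADP 0.1 mM. One-hour room-temperature incubation, then coupled luciferase luminescence; 0.5 nM enzyme wells mark activation.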
Cycloheximide cs – counter-screen hit for Shiga toxin inhibitors, cycloheximide; max response, %; cell reporter, cycloheximide protein synthesis inhibition counterscreen; AID 2314; 300,000 compounds, 12% hits; in the data active = max response mostly above about 13%, no sharp cut-off; inactive = mostly below about 14%; also: read at 38.3 µM for the half of the compounds with a filed dose; 0% is about no effect
TbPYK inhibitor – T. brucei pyruvate kinase inhibition | Q57TT1 | TbPYK enzyme, Kinase-Glo Plus ATP luminescence, 45 min | Potency, µM (highest dose often 76.8 µM), for inactives: at the top dose activity, negative = inhibition, hits mostly inhibitors | 410,000 compounds, 0.12% hits; also: potency is read from the fitted curve at half-maximal effect; % is scaled to controls: 0 for no effect and ±100 for the full control effect; nearly all actives have a fitted effect of over 50% in size
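Quantitative HTS: titrated library compounds versus trypanosomal pyruvate kinase in TEA buffer (pH 7.2) containing KCl, MgCl2, BSA and Tween-20. Reactions were initiated with ADP, 130 uM final. Kinase-Glo Plus luminescence was read after 45 min at RT.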
FBPA Giardia inh – Giardia lamblia aldolase inhibition; A8B2U2; purified Giardia FBPA; Potency, µM (highest dose often 59.6 µM), for the others: top-dose activity, negative = inhibition, actives largely listed as inhibitors; 290,000 compounds, 0.71% hits; AID 2451; also: potency is read from the fitted curve at half-maximal effect; % is scaled to controls: 0 for no effect and ±100 for the full control effect; nearly all actives have a fitted effect of over 55% in size
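40 nM FBPA preincubated 10 min at RT with compound (up to 57.5 uM final), then substrate plus GAPDH/TPI/NAD/arsenate coupling and diaphorase/resazurin added. Fluorescence read after 20 min at RT, 525/598 nm.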
Sm TGR block – S. mansoni TGR enzyme inhibition | purified TGR, DTNB reduction, TNB absorbance 405 nm | Potency, µM (series often up to 114 µM), without a hit: at the top dose activity change, negative = inhibition, usual class: inhibitors | AID 485364 | 360,000 compounds, 3% hits | Q962Y6; also: potency is read from the fitted curve at half-maximal effect; % is scaled to controls: 0 for no effect and ±100 for the full control effect; nearly all actives have a fitted effect of over 60% in size
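Kinetic colorimetric format: TGR-catalysed, NADPH-driven DTNB reduction monitored via TNB absorbance. Enzyme dispensed at 20 nM; compound exposure 15 min at room temperature before reaction start.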
Shiga inhibitor – blocks Shiga toxin action in Vero cells. Vero cells, Shiga toxin protein synthesis inhibition reporter. inhibition, % at 38.7 µM. 290,000 compounds, 9.2% hits. AID 2315; in the data active = inhibition mostly above about 28%, no sharp cut-off; inactive = mostly below about 43%; also: 0% is about no effect
* marks the source's active call; other numbers are inactive results; i = inactive; ? = inconclusive; nt = no result given; ! = not confirmed by another sample; [ ] = another dose, or the depositor's remark. Many of the other results were omitted from the sample, so hits are more common in it than they were. Unless noted, calls follow the shape of the dose curve; as a rule, active = well fitted curve in the direction sought with a large enough effect; inconclusive = small, poorly fitted or top-dose-only effect, or another doubt; inactive = no such curve, though single readings can be large; an effect the other way counts as inactive or inconclusive.

SMILES | LmPK inh | Cycloheximide cs | TbPYK inhibitor | FBPA Giardia inh | Sm TGR block | Shiga inhibitor
O=Nc1c2nc3ccccc3n(O)c-2c2ccccc12 | -21% | 73* | nt | -7% | 2% | 115*
NNc1ccccc1 | nt | 14*! | 4% | -16% | nt | 11
NS(=O)(=O)c1ccc(CCNS(=O)(=O)c2ccc(Cl)nc2)cc1 | -9% | -1 | 0% | 2% | 4% | -5
COc1cc(/C=N\NC(=O)c2ccc(-c3ccccc3)cc2)cc(OC)c1O | 0% | 15* | -8% | -4% | 1% | 15
CC(OC(=O)Cc1c[nH]c2ccccc12)C(=O)Nc1ccccc1F (stereo not given) | nt | nt | -1% | nt | -5% | nt
Cc1csc2nc(CCNS(=O)(=O)c3cccs3)cn12 | 7% | 18* | 3% | -6% | 1% | 32
COc1ccccc1-c1cc(C(=O)NN)[nH]n1 | -7% | 11 | 1% | -5% | 12% | 17
O=C(CI)Nc1cccc2cccnc12 | nt | -5 | nt | nt | nt | -13
O=C(Nc1ccon1)c1ccc(N2CCCCC2)c([N+](=O)[O-])c1 | 2% | 45* | 1% | -2% | -5% | 99*
O=c1oc(-c2cccs2)nc2scc(-c3cccs3)c12 | -1% | 14* | -4% | 6% | -1% | 11
Cc1cccc(C)c1N/C=C/c1onc(C)c1[N+](=O)[O-] | -3% | 0 | 1% | -11% | 89µM* | -7
O=C(Nc1ccnn1C1CCN(Cc2ccccc2OC(F)F)CC1)c1cccnc1 | -1% | -2 | -4% | ? | -18% | -5
O=C(c1ccccc1)N1CCN(CC(O)COc2cccc3ccccc23)CC1 (stereo not given) | 8% | -1 | -2% | -21% | -13% | nt
O=C(CN1CCOc2ccccc21)NCc1ccco1 | 10% | 4 | -2% | -18% | 50µM* | 8
CCn1cc(C(=O)Nc2ccccc2C(=O)OC)c(=O)c2ccc(C)nc21 | 1% | 51* | nt | -3% | 3% | 145*
Cc1nc(-c2ccc(Cl)cc2)sc1CCNC(=O)c1ccc(C(F)(F)F)cc1 | nt | nt | -1% | nt | 6% | nt
Cc1ccc(Cn2c(=O)c3ccccc3n3c(-c4ccccc4)nnc23)cc1 | nt | nt | 4% | nt | 9% | nt
CCN(CC)S(=O)(=O)c1cccc(NN=c2c(=O)c3ccccc3c2=O)c1 | -1% | 1 | -2% | -19% | -19% | 2
CC(C)(C)c1ccc(C(=O)NNc2ncnc3c2cnn3-c2ccc(Cl)cc2)cc1 | nt | nt | 0% | nt | 4% | nt
CC(=O)c1csc(COc2ccc(Cl)cc2)n1 | -7% | 44* | 1% | 2% | -8% | 38*
CC(=O)NC(Nc1c(C)n(C)n(-c2ccccc2)c1=O)C(Cl)(Cl)Cl (stereo not given) | 1% | 11 | 1% | -12% | 40µM* | 11
CCOC(=O)c1[nH]c(C)c(CC(C)C)c1C | -1% | 20* | 5% | -6% | -6% | 28
O=C(C1=C[C@H](c2ccc(Br)cc2)C[C@H](OCc2ccc(CO)cc2)O1)N1CCOCC1 | 3% | 2 | -8% | -1% | -35% | -2
O=C(NCc1ccccc1F)C(=O)NCC(c1ccco1)S(=O)(=O)c1cccs1 (stereo not given) | nt | nt | 0% | nt | 13µM* | nt
Cc1[nH]c2c(Br)cccc2c1[C@H]1[C@@H](CC#N)C1(C)C | 4% | 42* | -1% | -16% | -8% | 63*
SMILES | LmPK inh | Cycloheximide cs | TbPYK inhibitor | FBPA Giardia inh | Sm TGR block | Shiga inhibitor
CCOc1ccc(-n2c(N)c(C(=O)N3CCN(C)CC3)sc2=S)cc1 | -1% | -4 | -2% | -5% | 1% | -6
COc1cccc(C(=O)NCCn2ccc3ccccc32)c1 | -13% | 25* | 4% | 3% | 0% | 45*
COc1cc(C(c2c(C)[nH][nH]c2=O)c2c(C)[nH][nH]c2=O)ccc1OC(=O)c1ccccc1OC | nt | -5 | 9% | nt | -1% | -6
Cc1cc(NC(=O)COC(=O)c2cccc(S(=O)(=O)N3CCOCC3)c2)no1 | -2% | -3 | -1% | 3% | -3% | 1
CC(C)(C)NC(=O)c1ccccc1NC(=O)c1ccc2c(c1)OCO2 | 6% | -4 | -11% | 0% | nt | -19
COc1ccc2nc(NC(=O)CSc3nnc(C)s3)sc2c1 | -2% | 12* | 0% | 4% | 12% | 30
Cc1ccc(OCC(=O)NCCNC(=O)COc2ccc(C)cc2)cc1 | 1% | -5 | 6% | 4% | 10% | -7
COc1ccc2[nH]c(=O)c(-c3noc(-c4ccccc4)n3)cc2c1 | 2% | 66* | 1% | -3% | 0% | 106*
CC(N=C1NS(=O)(=O)c2ccccc21)C(=O)N1CCc2ccccc2C1 (stereo not given) | -8% | 19* | -2% | -1% | 9% | 46*
O=C(O)c1ccc(-c2ccccc2C(F)(F)F)s1 | nt | 9 | nt | 19%[89.2 µM] | nt | i

Screens as filed in PubChem.
